Consider four molecules from ChEMBL document CHEMBL1157539, “Thousands of chemical starting points for antimalarial lead identification” (Nature, 2010).

The structures appear in SMILES notation.

In the experiment the test system is HepG2. The experiment is described as follows: GSK_TCMDC: Percent inhibition of human HepG2 cell line. Test compounds present at 10uM. The format is functional.
Take `C=CCC(CC=C)N1C(=O)C(c2ccccc2)(c2ccccc2)N=C1N.O=CO`: the Inhibition (as a rule, the drop in the measured response relative to a control, in per cent) was determined as 35%. Turning to `CN(C)c1cc(C(=O)N[C@@H](Cc2ccccc2)[C@H](O)CNC2CCCCC2)cc2[nH]ccc12.O=CO`, the Inhibition amounted to 10%. `CCN(CC)CCNC(=O)c1ccc(NC(=O)c2oc3c(Cl)cccc3c2C)cc1` had an Inhibition of 24%. Under `O=C(C=Cc1ccc(Cl)c(Cl)c1)NCCCCCN1CCC(CCNS(=O)(=O)c2ccc(F)cc2)CC1` stands 36%.
